Assay results from PubChem BioAssay (NCI).
About 83,000 compounds went through this panel and 20% of them were active in at least one assay; those are over-represented in the sample as a whole.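 Cells were grown in 96-well plates and exposed to the test compound at a single concentration for 48 hours; results are reported as percent growth, with values below 10 considered active.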 Unmarked numbers belong to inactive results. Active and inactive are the calls of the source.

How the values were obtained:
Test in all cases: NCI-60 one-dose screen, 48 h (100 = growth as untreated, 0 = no growth, -100 = all killed)
Settings in all cases: 10 µM unless noted
HCT-15 colon = tested on: HCT-15 colon
HT29 colon = tested on: HT29 colon
SNB-75 CNS = tested on: SNB-75 CNS
SNB-19 CNS = tested on: SNB-19 CNS
SK-MEL-5 melanoma = tested on: SK-MEL-5 melanoma
UACC-62 melanoma = tested on: UACC-62 melanoma
LOX IMVI melanoma = tested on: LOX IMVI melanoma
SK-MEL-28 melanoma = tested on: SK-MEL-28 melanoma
SN12C renal = tested on: SN12C renal
UO-31 renal = tested on: UO-31 renal
TK-10 renal = tested on: TK-10 renal
ACHN renal = tested on: ACHN renal
A498 renal = tested on: A498 renal
CCRF-CEM leukemia = tested on: CCRF-CEM leukemia
MOLT-4 leukemia = tested on: MOLT-4 leukemia
SK-MEL-2 melanoma = tested on: SK-MEL-2 melanoma
EKVX NSCLC = tested on: EKVX NSCLC
CAKI-1 renal = tested on: CAKI-1 renal
PC-3 prostate = tested on: PC-3 prostate
U251 CNS = tested on: U251 CNS

| Compound | growth (HCT-15 colon) | growth (HT29 colon) | growth (SNB-75 CNS) | growth (SNB-19 CNS) | growth (SK-MEL-5 melanoma) | growth (UACC-62 melanoma) | growth (LOX IMVI melanoma) | growth (SK-MEL-28 melanoma) | growth (SN12C renal) | growth (UO-31 renal) | growth (TK-10 renal) | growth (ACHN renal) | growth (A498 renal) | growth (CCRF-CEM leukemia) | growth (MOLT-4 leukemia) | growth (SK-MEL-2 melanoma) | growth (EKVX NSCLC) | growth (CAKI-1 renal) | growth (PC-3 prostate) | growth (U251 CNS) |
| --- | --- | --- | --- | --- | --- | --- | --- | --- | --- | --- | --- | --- | --- | --- | --- | --- | --- | --- | --- | --- |
| N#Cc1cnn(-c2nc3c(Cl)cccc3s2)c1N | 91.8% | 84.8% | 77.7% | 94.8% | 90.8% | 89.2% | 81.4% | 102% | 88.5% | 83.2% | 92.7% | 67.4% | 97.1% | 91.1% | 92.4% |  |  |  |  |  |
| COc1ccc(/C=C/C(=O)c2ccc(O)c(CN3CCN(c4cc5c(cc4F)c(=O)c(C(=O)O)cn5C4CC4)CC3)c2)cc1 | 19.1% | 11.1% | -5.37% (active) | 24% | -23% (active) | 27.2% | 12.8% | 57.9% | 7.55% (active) | 3.15% (active) | 52.7% | 25.5% | -0.877% (active) | 28.6% | 45.7% | 34.5% | 57.3% | 32% |  |  |
| CC(C)(CCCN=C(N)Nc1ccc(Cl)cc1)c1ccc(F)cc1 | 67.1% | 12.7% | 60.7% | 67.4% |  |  | 57.8% |  |  | 58.5% | 72.4% |  | 77.6% | 53.7% | 37.7% | 94.6% | 71.7% | 74.7% |  |  |
| COc1cc2nc(N3CCCC3)nc(NCc3ccccc3)c2cc1OC | 6.07% (active) | 18.7% | 69.1% | 95.6% | 67.8% | 97.3% |  | 57% | 69.6% | 52.1% | 100% | 62.2% | 36.3% | 5.92% (active) | 35.4% | 106% | 74.7% | 65.8% |  |  |
| COc1cc(C=Nc2oc(-c3ccccc3)c(-c3ccccc3)c2C#N)cc(CN2CCCCC2)c1O | 95.4% |  | 66.6% | 98.6% | 98.4% | 88.4% | 87.7% | 110% | 99.5% | 73.6% | 107% | 99.6% | 72.3% | 101% | 86.8% | 103% | 95% | 86.6% | 93.2% |  |
| O=C(N/N=C/c1c[nH]c2ccccc12)c1cc(-c2ccccc2)on1 | 71.2% |  | 67% | 89.8% | 91.3% | 62.8% | 56.3% | 106% | 92.3% | 60.7% | 125% | 87.6% | 78.6% | 46.1% | 69.5% | 101% | 87.9% | 69.7% | 88% |  |
| CCNC(=O)Oc1ccc(/C(=C(\C)c2ccc(Cl)cc2)c2ccc(OCCN(CC)CC)cc2)cc1 | 1.8% (active) |  | 45.2% | 59.2% |  | -68.3% (active) | -59% (active) | -62.3% (active) | 66.1% | 25.8% | 80.4% |  | 85.5% | 16.4% | 7.99% (active) | 38.1% |  |  | 31.4% | 21.1% |
| Clc1ccc2c(NCCNc3nc(N4CCCCC4)nc4ccccc34)ccnc2c1 | -30.1% (active) |  | -23.2% (active) | 13.2% |  | -90.7% (active) | -83.6% (active) | -79.2% (active) | -2.91% (active) | -97.6% (active) | -32.5% (active) | -72.8% (active) | 75.8% | 0.574% (active) | 7.69% (active) | -61.8% (active) | 32.9% |  | 9.71% (active) | -81.7% (active) |
| COc1ccc(C2CC(c3ccc4ccccc4c3)=NN2/C=C2\SC(=S)N(NC(=O)Cc3ccccc3Nc3c(Cl)cccc3Cl)C2=O)cc1 (configuration not stated) | 19.4% |  | -15.7% (active) | 32% | 19.6% | 42.8% | 37.1% | 57% |  | 11.8% | 48.7% | 47.4% | -0.474% (active) | 6.24% (active) | 13.9% | 38.8% | 40.2% | 31.5% |  |  |
| Nc1n[nH]c2cc(F)c([C@@H]3Nc4ccc5[nH]ncc5c4[C@H]4C5CCC(C5)[C@@H]34)cc12 (some centres not stated) | 6.23% (active) |  | -13.5% (active) | 35.4% |  | 31.5% | 12.3% | 65.8% | 33.5% | 38.6% | 52.5% | 21.1% |  | 16.6% | 16.1% | 26.2% | 47.2% | 9.87% (active) | 8.48% (active) | 2.97% (active) |
| Oc1ccc(N=Cc2ccccc2O)cc1 | 120% |  | 89.1% | 93.1% | 92.3% | 96.8% | 104% | 127% | 102% | 77.3% | 101% | 88.3% | 112% | 79.5% | 89.6% | 141% | 103% |  |  | 83.3% |
| O=C1c2cc3c(cc2-c2c1c1ccc(Cl)cc1c(=O)n2CCCN1CCOCC1)OCO3 | 80.9% |  | 84.2% | 47.1% |  | 23.6% | 26.7% | 99.9% | 46.3% | 44.5% | 103% |  | 76.2% | 20.7% | 8.7% (active) | 100% | 93.8% | 21.4% | 74% | 27.4% |
| COc1ccc(O)c(N=Nc2nccs2)c1 | 67.3% |  | 91% | 94.9% |  | 89.8% | 60.9% | 115% | 99.4% | 61.1% | 106% | 28.7% | 88.4% | 3.48% (active) | 7.26% (active) | 91.6% | 54.3% |  | 67.3% | 54.4% |
| CN1CCN(c2ccc(Nc3c4ccccc4nc4ccccc34)cc2)CC1 | 99.3% |  | 96.8% | 107% | 102% | 109% | 105% | 109% | 102% | 97.5% | 102% | 102% | 112% | 105% | 97.5% | 106% |  | 107% |  | 99.8% |
| C=C(C)C(=O)Nc1ccc(NC(C)C)cc1 | 125% |  | 102% | 105% | 134% | 118% |  | 119% | 121% | 100% | 138% | 125% | 101% |  | 128% | 53.5% | 115% |  |  | 123% |
| C/C1=C\CC[C@@]2(C)O[C@H]2[C@H]2OC(=O)C(CN3CCN(CC4C(=O)O[C@H]5[C@H]4CC/C(C)=C/CC[C@@]4(C)O[C@@H]54)CC3)[C@@H]2CC1 (some centres not stated) | 95% |  | 85.4% | 99.2% |  |  | 93.7% |  |  | 96.7% | 89.7% | 87.1% | 114% | 58% | 84.3% | 107% | 96.8% |  | 92% | 94% |
| COc1cccc(-c2nn(C(C)(C)C)cc2-c2ccnc(NCCCNS(=O)(=O)c3cccc4ccccc34)c2)c1 | 108% |  | 71.2% | 100% | 100% | 108% | 99.8% | 112% | 103% | 91.1% | 101% | 107% | 76.9% | 102% | 104% | 111% | 98.9% | 96.6% | 106% |  |
| Cc1ccc2c(c1)C(=O)/C(=C/c1cccc(OCC(=O)c3ccc(Cl)cc3)c1)CS2 | 81.3% |  | 87.6% | 93.9% | 85.1% | 76.2% | 75.3% | 123% | 88.4% | 71.2% | 93% | 99.6% | 80.4% | -2.6% (active) | 19.1% | 58.2% | 91.9% | 89.2% |  | 89.7% |
